Laboratory results as given in PubChem BioAssay (NCI).
Compounds without any hit were thinned out: in the full panel of roughly 83,000, 20% have a hit.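 Growth was measured after 48 h exposure to one concentration of compound in 96-well plates. Values under 10 count as active.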 Values without a mark were called inactive. Calls of active or inactive are those of the source.

Test system: HL-60(TB) leukemia
Assay: NCI-60 one-dose screen, 48 h (100 = growth as untreated, 0 = no growth, -100 = all killed)
Settings: 10 µM unless noted

Question: For `COc1ccc2c(c1)/C(=C/c1cc(OC)c(OC)c(OC)c1)C(=O)N2C`, which growth is on record?
Answer: The growth was 3.32% (active).

Question: Which growth does the source give for `N#Cc1c(-c2cccc(Cl)c2)cc(-c2cccc(F)c2)[nH]c1=O` here?
Answer: Its growth is -58.3% (active).

Question: How did the growth turn out when `C1=NCCc2ccccc21` was run?
Answer: The growth was 116%.

Question: For `O=C(/C=C/C12c3ccccc3C(c3ccccc31)C1C(=O)NC(=O)C12)c1ccccc1` (centres undefined), which growth is on record?
Answer: The growth was 9.79% (active).
